Laboratory results taken from PubChem BioAssay AID1159580 (chemical genetic matrix, 2015).
Out of some 5,500 compounds screened, about 2,000 (36%) were called active. Roughly 18% stayed inconclusive and do not appear here. No stated cut-off is given here; in the data, active means normalized growth mostly below about 0.91 (no sharp cut-off); inconclusive means no clear call, values can overlap the other calls; inactive means mostly above about 0.92. The list shows a part of the results.

Assay: chemical genetic growth profiling, strain panel (AID 1159580);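 further: tested at 20 µM; growth read once vehicle control cultures reached saturation at 30 °C; 1 = growth at the plate median or of vehicle wells; lower values mean less growth of the strain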
Conditions: growth OD

Measured: normalized growth

NC[C@H]1O[C@H](OC2[C@@H](N)C[C@@H](N)[C@H](O[C@H]3O[C@H](CO)[C@@H](O)[C@H](N)[C@H]3O)[C@H]2O)[C@H](O)[C@@H](O)[C@@H]1O (some centres undefined)
inactive: S. cerevisiae deletion strains, locus YJR066W, strain TOR1, active compounds read low 0.956 | S. cerevisiae deletion strains, locus YJR075W, strain HOC1, active compounds read low 0.996 | S. cerevisiae deletion strains, locus YKL009W, strain mrt4, active compounds read low 0.985 | S. cerevisiae deletion strains, locus YKL068W, active compounds read low 0.986 | S. cerevisiae deletion strains, locus YKL085W, strain MDH1 (second series), active compounds read low 0.98 | S. cerevisiae deletion strains, locus YKL085W, strain MDH1, active compounds read low 0.98 | S. cerevisiae deletion strains, locus YKL160W, strain elf1, active compounds read low 0.979 | S. cerevisiae deletion strains, locus YKR001C, strain vps1, active compounds read low 0.994 | S. cerevisiae deletion strains, locus YKR026C, strain gcn3, active compounds read low 0.998 | S. cerevisiae deletion strains, locus YKR091W, strain srl3, active compounds read low 1.01 | S. cerevisiae deletion strains, locus YLL001W, strain dnm1, active compounds read low 0.973 | S. cerevisiae deletion strains, locus YLL026W, active compounds read low 1.01 | S. cerevisiae deletion strains, locus YLL041C, strain sdh2, active compounds read low 0.999 | S. cerevisiae deletion strains, locus YLR027C, strain aat2, active compounds read low 1.01 | S. cerevisiae deletion strains, locus YLR039C, strain RIC1, active compounds read low 0.927 | S. cerevisiae deletion strains, locus YLR058C, strain SHM2, active compounds read low 0.978 | S. cerevisiae deletion strains, locus YLR102C, strain apc9, active compounds read low 0.984 | S. cerevisiae deletion strains, locus YLR113W, strain HOG1, active compounds read low 1 | S. cerevisiae deletion strains, locus YLR221C, strain rsa3, active compounds read low 1.01 | S. cerevisiae deletion strains, locus YLR258W, strain gsy2, active compounds read low 1 | S. cerevisiae deletion strains, locus YLR262C, strain YPT6 (second series), active compounds read low 0.994 | S. cerevisiae deletion strains, locus YLR262C, strain YPT6, active compounds read low 1.04 | S. cerevisiae deletion strains, locus YLR268W, strain sec22, active compounds read low 0.986 | S. cerevisiae deletion strains, locus YLR320W, strain mms22, active compounds read low 0.987 | S. cerevisiae deletion strains, locus YLR330W, strain CHS5, active compounds read low 0.993 | S. cerevisiae deletion strains, locus YLR342W, strain FKS1 (second series), active compounds read low 1 | S. cerevisiae deletion strains, locus YLR342W, strain FKS1, active compounds read low 0.995 | S. cerevisiae deletion strains, locus YLR357W, strain rsc2, active compounds read low 0.979 | S. cerevisiae deletion strains, locus YLR370C, strain arc18, active compounds read low 0.993 | S. cerevisiae deletion strains, locus YLR371W, strain rom2, active compounds read low 0.981 | S. cerevisiae deletion strains, locus YLR384C, strain iki3, active compounds read low 0.994 | S. cerevisiae deletion strains, locus YLR418C, strain cdc73, active compounds read low 0.97 | S. cerevisiae deletion strains, locus YML016C, strain PPZ1, active compounds read low 0.99 | S. cerevisiae deletion strains, locus YML032C, strain rad52, active compounds read low 0.984 | S. cerevisiae deletion strains, locus YML120C, strain ndi1, active compounds read low 0.999 | S. cerevisiae deletion strains, locus YML124C, strain tub3, active compounds read low 0.984 | S. cerevisiae deletion strains, locus YMR058W, strain fet3, active compounds read low 1 | S. cerevisiae deletion strains, locus YMR078C, strain ctf18, active compounds read low 0.969 | S. cerevisiae deletion strains, locus YMR125W, strain sto1, active compounds read low 0.973 | S. cerevisiae deletion strains, locus YMR129W, active compounds read low 0.997 | S. cerevisiae deletion strains, locus YMR205C, strain PFK2, active compounds read low 0.975 | S. cerevisiae deletion strains, locus YMR223W, strain ubp8, active compounds read low 0.957 | S. cerevisiae deletion strains, locus YMR231W, strain pep5, active compounds read low 0.993 | S. cerevisiae deletion strains, locus YMR263W, strain SAP30, active compounds read low 0.999 | S. cerevisiae deletion strains, locus YMR307W, strain GAS1, active compounds read low 1.03 | S. cerevisiae deletion strains, locus YNL067W, strain RPL9B, active compounds read low 0.997 | S. cerevisiae deletion strains, locus YNL071W, strain lat1, active compounds read low 0.998 | S. cerevisiae deletion strains, locus YNL153C, strain GIM3, active compounds read low 0.993 | S. cerevisiae deletion strains, locus YNL183C, strain NPR1, active compounds read low 0.969 | S. cerevisiae deletion strains, locus YNL209W, strain ssb2, active compounds read low 0.996 | S. cerevisiae deletion strains, locus YNL233W, strain BNI4, active compounds read low 0.993 | S. cerevisiae deletion strains, locus YNL248C, strain rpa49, active compounds read low 0.988 | S. cerevisiae deletion strains, locus YNL250W, strain rad50, active compounds read low 0.974 | S. cerevisiae deletion strains, locus YNL271C, strain bni1, active compounds read low 0.978 | S. cerevisiae deletion strains, locus YNL298W, strain CLA4, active compounds read low 0.97 | S. cerevisiae deletion strains, locus YNL307C, strain MCK1, active compounds read low 0.971 | S. cerevisiae deletion strains, locus YNL322C, strain KRE1 (second series), active compounds read low 0.986 | S. cerevisiae deletion strains, locus YNL322C, strain KRE1, active compounds read low 0.996 | S. cerevisiae deletion strains, locus YNR049C, strain mso1, active compounds read low 0.992 | S. cerevisiae deletion strains, locus YNR052C, strain pop2, active compounds read low 0.973 | S. cerevisiae deletion strains, locus YOL006C, strain TOP1, active compounds read low 0.968 | S. cerevisiae deletion strains, locus YOL012C, strain htz1 1.24 | S. cerevisiae deletion strains, locus YOL147C, strain pex11, active compounds read low 0.982 | S. cerevisiae deletion strains, locus YOR001W, strain rrp6, active compounds read low 1.02 | S. cerevisiae deletion strains, locus YOR061W, strain CKA2, active compounds read low 0.989 | S. cerevisiae deletion strains, locus YOR069W, strain VPS5, active compounds read low 0.989 | S. cerevisiae deletion strains, locus YOR070C, strain gyp1, active compounds read low 0.998 | S. cerevisiae deletion strains, locus YOR080W, strain dia2, active compounds read low 1 | S. cerevisiae deletion strains, locus YOR083W, strain WHI5, active compounds read low 0.988 | S. cerevisiae deletion strains, locus YOR106W, strain vam3, active compounds read low 0.976 | S. cerevisiae deletion strains, locus YOR136W, strain idh2, active compounds read low 0.984 | S. cerevisiae deletion strains, locus YOR144C, strain elg1, active compounds read low 0.987 | S. cerevisiae deletion strains, locus YOR184W, strain ser1, active compounds read low 0.971 | S. cerevisiae deletion strains, locus YOR231W, strain MKK1, active compounds read low 0.983 | S. cerevisiae deletion strains, locus YOR265W, strain rbl2, active compounds read low 1 | S. cerevisiae deletion strains, locus YOR270C, strain vph1, active compounds read low 1.02 | S. cerevisiae deletion strains, locus YOR290C, strain snf2, active compounds read low 0.949 | S. cerevisiae deletion strains, locus YOR316C, strain cot1, active compounds read low 0.98 | S. cerevisiae deletion strains, locus YPL051W, strain arl3, active compounds read low 0.992 | S. cerevisiae deletion strains, locus YPL078C, strain atp4, active compounds read low 0.992 | S. cerevisiae deletion strains, locus YPL106C, strain sse1, active compounds read low 0.998 | S. cerevisiae deletion strains, locus YPL240C, strain hsp82, active compounds read low 0.987 | S. cerevisiae deletion strains, locus YPL256C, strain CLN2, active compounds read low 0.994 | S. cerevisiae deletion strains, locus YPR119W, strain clb2, active compounds read low 0.977 | S. cerevisiae deletion strains, locus YPR141C, strain kar3, active compounds read low 0.962 | S. cerevisiae deletion strains, locus YPR163C, strain tif3, active compounds read low 0.978 | S. cerevisiae deletion strains, locus YPR167C, strain met16, active compounds read low 0.981 | S. cerevisiae deletion strains, strain wtn01, active compounds read low 0.989 | S. cerevisiae strains, strain wild type, active compounds read low 0.995
